PubChem BioAssay (Tox21)
“And” between values parts separate entries of the source, which are not always exact repeats. Equal entries are not always repeated. Records with an inconclusive call do not appear. Entries that show only a call come without a potency. The source holds several records for some structures; these can differ, active in one and inactive in another. The source made the active and inactive calls. Unless noted, the call rests on the fitted dose curve; in most records, active means well fitted curve in the direction sought with a large enough effect in the repeat runs; inconclusive means weak or mixed curves; inactive means no such curve, though single readings can be large; an effect the other way counts as inactive or inconclusive.

Columns and labels:
[1] = qHTS assay to test for compound auto fluorescence at 535 nm (green) in HEK293 cells (AID 720680)
[2] = qHTS assay to test for compound auto fluorescence at 460 nm (blue) in HEK293 cell free culture (AID 720681)
Summary of the method: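 Compounds were added to cell-free DMEM with 10% FBS and fluorescence read directly. The blue channel used 405 nm excitation and 460 nm emission, with triamterene as the reference fluorophore.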

[3] = qHTS assay to test for compound auto fluorescence at 535 nm (green) in HEK293 cell free culture (AID 720682)
Summary of the method: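 Green-channel intensity (Ex/Em 485/535 nm) was recorded from compound-treated wells containing only DMEM with 10% FBS. Fluorescein provided the equivalency standard.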

[4] = qHTS assay to test for compound auto fluorescence at 590 nm (red) in HEK293 cell free culture (AID 720683)
Summary of the method: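 Cell-free wells of DMEM with 10% FBS received compound, and intrinsic fluorescence was read at excitation/emission 540/590 nm. Values expressed as equivalence to Rose Bengal sodium.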

[5] = qHTS assay to test for compound auto fluorescence at 590 nm (red) in HepG2 cell free culture (AID 720684)
Summary of the method: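 Compounds are added to culture medium (MEM, 10% FBS) lacking cells, then fluorescence is read at excitation 540 nm, emission 590 nm, with Rose Bengal sodium as the equivalency standard.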

[6] = qHTS assay to test for compound auto fluorescence at 460 nm (blue) in HepG2 cell free culture (AID 720685)
Summary of the method: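 Compound (23 nL) or DMSO pinned into cell-free MEM with 10% FBS; blue fluorescence read at 405/460 nm excitation/emission, expressed as auto-fluorescence equivalency to triamterene.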

[7] = qHTS assay to test for compound auto fluorescence at 535 nm (green) in HepG2 cell free culture (AID 720686)
[8] = biological target: Glucocorticoid receptor (Homo sapiens) (UniProt P04150); experiment: qHTS assay to identify small molecule agonists of the glucocorticoid receptor (GR) signaling pathway (AID 720691; active means well fitted activation curve with a large enough effect in the signal ratio in the repeat runs, not every such curve was filed as active; the % refers to the signal ratio)
Chain of Glucocorticoid receptor (Homo sapiens) (P04150 whole entry, looked up): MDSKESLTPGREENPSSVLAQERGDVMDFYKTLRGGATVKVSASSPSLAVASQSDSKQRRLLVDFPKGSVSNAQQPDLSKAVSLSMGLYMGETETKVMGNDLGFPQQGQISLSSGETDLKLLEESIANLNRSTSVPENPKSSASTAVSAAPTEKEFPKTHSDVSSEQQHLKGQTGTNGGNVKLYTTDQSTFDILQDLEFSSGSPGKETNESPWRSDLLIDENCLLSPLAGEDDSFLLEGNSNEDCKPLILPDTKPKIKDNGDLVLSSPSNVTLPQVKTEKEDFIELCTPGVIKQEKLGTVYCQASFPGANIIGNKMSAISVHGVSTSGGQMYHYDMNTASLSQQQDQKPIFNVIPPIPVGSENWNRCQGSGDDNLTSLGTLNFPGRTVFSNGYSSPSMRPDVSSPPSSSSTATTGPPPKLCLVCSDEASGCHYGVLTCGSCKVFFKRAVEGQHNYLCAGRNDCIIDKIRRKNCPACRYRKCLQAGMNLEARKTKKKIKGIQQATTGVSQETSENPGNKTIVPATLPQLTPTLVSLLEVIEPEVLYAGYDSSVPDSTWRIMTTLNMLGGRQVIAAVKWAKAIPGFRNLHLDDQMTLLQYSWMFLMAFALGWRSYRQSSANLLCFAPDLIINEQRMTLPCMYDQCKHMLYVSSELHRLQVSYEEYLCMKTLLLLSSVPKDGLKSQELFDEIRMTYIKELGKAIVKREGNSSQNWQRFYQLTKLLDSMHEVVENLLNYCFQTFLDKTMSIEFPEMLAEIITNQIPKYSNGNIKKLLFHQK
Summary of the method: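 Fluorescence intensity from LiveBLAzer B/G FRET substrate (2 h, room temperature) reports beta-lactamase expression driven by the glucocorticoid response element in GR-bla HeLa cells after 18 h compound exposure at 37 C.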

[9] = biological target: Glucocorticoid receptor (Homo sapiens) (UniProt P04150); experiment: qHTS assay to identify small molecule antagonists of the glucocorticoid receptor (GR) signaling pathway (AID 720692; active means well fitted inhibition curve with a large enough effect in the signal ratio in the repeat runs, not every such curve was filed as active; the % refers to the signal ratio)
Summary of the method: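 HeLa GR-bla cells; cmpd + dex 5 nM final, 18 h 37 C; LiveBLAzer B/G FRET substrate 2 h RT; fluorescence intensity read. Antagonist mode, qHTS.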

[10] = qHTS assay to identify small molecule antagonists of the glucocorticoid receptor (GR) signaling pathway - cell viability counter screen (AID 720693); further: nearly all actives have a fitted effect of over 55% in size; further: potency means the concentration at half of the fitted maximal effect
[11] = qHTS assay for identifying genotoxic compounds that show differential cytotoxicity against isogenic chicken DT40 cell lines with known DNA damage response pathways - wild type cell line (AID 743012); further: nearly all actives have a fitted effect of over 60% in size; further: potency means the concentration at half of the fitted maximal effect
Summary of the method: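 Wild type DT40, 300 cells/well, ~0.5 h settle at 37 C/5% CO2; compounds in DMSO added by pintool; 40 h at 37 C/5% CO2; CellTiter-Glo, 30 min RT; luminescence.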

[12] = qHTS assay to identify small molecule antagonists of the androgen receptor (AR) signaling pathway - cell viability counter screen (AID 743033; further: nearly all actives have a fitted effect of over 45% in size; further: potency means the concentration at half of the fitted maximal effect)
[13] = qHTS assay to identify small molecule antagonists of the androgen receptor (AR) signaling pathway using the MDA cell line - cell viability counter screen (AID 743041; further: nearly all actives have a fitted effect of over 45% in size; further: potency means the concentration at half of the fitted maximal effect)
Summary of the method: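 Same-well cytotoxicity was assessed by CellTiter-Fluor in MDA-kb2 AR-luc cells after 16 h of compound treatment under R1881 agonism.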

[14] = qHTS assay to test for compound auto fluorescence at 460 nm (blue) in HepG2 cells (AID 720687)
Summary of the method: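 HepG2 cells in MEM with 10% FBS, attached overnight at 37 C, were exposed to compound or DMSO for 1 hr at 37 C, 5% CO2. Blue fluorescence was read at 405/460 nm, with triamterene as reference fluorophore.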

[15] = qHTS assay for identifying genotoxic compounds that show differential cytotoxicity against isogenic chicken DT40 cell lines with known DNA damage response pathways - Rev3 mutant cell line (AID 743014); further: nearly all actives have a fitted effect of over 55% in size; further: potency means the concentration at half of the fitted maximal effect
[16] = qHTS assay for identifying genotoxic compounds that show differential cytotoxicity against isogenic chicken DT40 cell lines with known DNA damage response pathways - Rad54/Ku70 mutant cell line (AID 743015); further: nearly all actives have a fitted effect of over 60% in size; further: potency means the concentration at half of the fitted maximal effect
[17] = biological target: Androgen receptor (Homo sapiens) (UniProt P10275); experiment: qHTS assay to identify small molecule antagonists of the androgen receptor (AR) signaling pathway (AID 743035; active means well fitted inhibition curve with a large enough effect in the signal ratio in the repeat runs, not every such curve was filed as active; the % refers to the signal ratio)
Chain of Androgen receptor (Homo sapiens) (P10275 whole entry, looked up): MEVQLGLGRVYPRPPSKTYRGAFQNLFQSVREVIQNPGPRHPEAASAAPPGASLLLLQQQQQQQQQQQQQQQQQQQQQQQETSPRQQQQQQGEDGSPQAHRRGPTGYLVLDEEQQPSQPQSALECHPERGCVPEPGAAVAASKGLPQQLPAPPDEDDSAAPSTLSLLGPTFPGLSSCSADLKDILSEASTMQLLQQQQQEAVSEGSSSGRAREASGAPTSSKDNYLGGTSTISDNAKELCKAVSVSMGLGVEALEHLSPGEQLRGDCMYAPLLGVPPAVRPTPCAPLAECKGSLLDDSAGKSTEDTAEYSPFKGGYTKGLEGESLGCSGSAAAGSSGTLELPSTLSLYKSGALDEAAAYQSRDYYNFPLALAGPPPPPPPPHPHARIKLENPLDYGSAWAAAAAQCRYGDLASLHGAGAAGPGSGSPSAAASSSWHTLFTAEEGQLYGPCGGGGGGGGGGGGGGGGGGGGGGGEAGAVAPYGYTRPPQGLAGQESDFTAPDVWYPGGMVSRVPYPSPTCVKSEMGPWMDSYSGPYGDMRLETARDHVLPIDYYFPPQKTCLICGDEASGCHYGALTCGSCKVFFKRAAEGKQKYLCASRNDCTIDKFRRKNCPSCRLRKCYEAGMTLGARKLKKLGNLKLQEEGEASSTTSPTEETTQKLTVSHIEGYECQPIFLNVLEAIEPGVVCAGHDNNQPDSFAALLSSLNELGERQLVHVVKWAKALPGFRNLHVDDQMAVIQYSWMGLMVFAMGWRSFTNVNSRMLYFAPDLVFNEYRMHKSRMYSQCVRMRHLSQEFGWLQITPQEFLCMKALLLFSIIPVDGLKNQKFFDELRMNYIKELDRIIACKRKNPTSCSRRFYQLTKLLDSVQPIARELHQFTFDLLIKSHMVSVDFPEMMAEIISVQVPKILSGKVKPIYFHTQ
Summary of the method: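 Fluorescence from a beta-lactamase FRET substrate (LiveBLAzer B/G, 2 h, room temperature) measured inhibition of R1881-stimulated signaling in GeneBLAzer AR-UAS-bla HEK293 cells exposed to compound for 16 h at 37C.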

[18] = biological target: Androgen receptor (Homo sapiens) (UniProt P10275); experiment: qHTS assay to identify small molecule agonists of the androgen receptor (AR) signaling pathway (AID 743036; active means well fitted activation curve with a large enough effect in the signal ratio in the repeat runs, with a control signal flat, not every such curve was filed as active; the % refers to the signal ratio)
Summary of the method: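 Cell-based FRET reporter assay: HEK293 line with a UAS-beta-lactamase construct, compounds added in DMSO, 16 h exposure at 37C, then 2 h substrate step at room temperature and fluorescence intensity read.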

[19] = biological target: Androgen receptor (Homo sapiens) (UniProt P10275); experiment: qHTS assay to identify small molecule agonists of the androgen receptor (AR) signaling pathway using the MDA cell line (AID 743040; further: nearly all actives have a fitted effect of over 20% in size)
Summary of the method: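 Human breast carcinoma MDA-kb2 reporter cells (MMTV-luc, AR/GR elements) were treated for 16 h at 37C in 0% CO2 following a 5 h settling period. Signal was quantified by ONE-Glo luminescence.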

[20] = biological target: Androgen receptor (Homo sapiens) (UniProt P10275); experiment: qHTS assay to identify small molecule antagonists of the androgen receptor (AR) signaling pathway using the MDA cell line (AID 743042; further: nearly all actives have a fitted effect of over 55% in size; further: potency means the concentration at half of the fitted maximal effect)
Summary of the method: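 MDA-kb2 breast carcinoma cells carrying MMTV-luciferase (AR/GR responsive) were co-treated with compounds and the agonist R1881 for 16 h at 37C. Inhibition read as ONE-Glo luminescence; CellTiter-Fluor fluorescence measured in parallel for cytotoxicity.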

Row | Compound | Potency [1] | Potency [2] | Potency [3] | Potency [4] | Potency [5] | Potency [6] | Potency [7] | Potency [8] | Potency [9] | Potency [10] | Potency [11] | Potency [12] | Potency [13] | Potency [14] | Potency [15] | Potency [16] | Potency [17] | outcome [18] | outcome [19] | Potency [20]
1 | NC(=O)c1cccnc1 | inactive | inactive | inactive | inactive | inactive | inactive | inactive | inactive | inactive | inactive | inactive | inactive | inactive | – | – | – | – | – | – | –
2 | CCCCCCCC(=O)OCC(COC(=O)CCCCCCC)OC(=O)CCCCCCC | inactive | inactive | inactive | inactive | – | inactive | inactive | inactive | inactive | inactive | inactive | inactive | inactive | inactive | inactive | – | – | – | – | –
3 | COc1ccc(CN(CCN(C)C)c2ccccn2)cc1 | inactive | inactive | inactive | inactive | inactive | inactive | inactive | inactive | inactive | inactive | inactive | inactive | inactive | – | – | – | – | – | – | –
4 | Nc1ccc(O)c([N+](=O)[O-])c1 | inactive | inactive | inactive | inactive | – | inactive | inactive | inactive | – | – | – | inactive | – | inactive | – | 65.6 µM (active) | – | – | – | –
5 | CS(=O)(=O)OCCCCOS(C)(=O)=O | inactive | inactive | inactive | inactive | inactive | inactive | inactive | – | – | inactive | inactive | inactive | inactive | – | – | – | – | – | – | –
6 | NS(=O)(=O)c1cc2c(cc1Cl)NCNS2(=O)=O | inactive | inactive | inactive | inactive | inactive | inactive | inactive | inactive | inactive | inactive | inactive | inactive | inactive | – | inactive | – | – | – | – | –
7 | CCCCOC(=O)c1ccc(O)cc1 | inactive | inactive | inactive | inactive | – | inactive | inactive | inactive | inactive | inactive | inactive | inactive | inactive | inactive | – | – | inactive | inactive | inactive | inactive
8 | Nc1ccc([N+](=O)[O-])cc1O | inactive | inactive | inactive | inactive | inactive | inactive | inactive | inactive | – | inactive | – | inactive | 54.5 µM (active) | – | 47.2 µM (active) | 55.5 µM (active) | – | – | – | –
9 | Cc1ccc(S(=O)(=O)O)cc1 | inactive | inactive | inactive | inactive | inactive | inactive | inactive | – | – | inactive | inactive | inactive | inactive | – | inactive | – | – | – | – | –
10 | O=C1O[C@H]([C@@H](O)CO)C(O)=C1O | inactive | inactive | inactive | inactive | inactive | inactive | inactive | inactive | inactive | inactive | inactive and 54.5 µM (active) | inactive | inactive | – | inactive and 21.7 µM (active) | – | – | – | – | –
11 | C[C@](N)(Cc1ccc(O)c(O)c1)C(=O)O | inactive | inactive | inactive | inactive | inactive | inactive | inactive | – | – | inactive | inactive | inactive | inactive | – | inactive and 61.6 µM (active) and 60.9 µM (active) | – | – | – | – | –
12 | O=C1c2c(O)cccc2Cc2cccc(O)c21 | inactive | inactive | inactive | inactive | – | inactive | inactive | inactive | inactive | inactive | inactive | inactive | inactive | inactive | – | – | – | – | – | –
13 | CCCCCCCCCCCC[N+](C)(C)Cc1ccccc1 | inactive | inactive | inactive | inactive | inactive | inactive | inactive | – | – | 8.49 µM (active) and 19.1 µM (active) and 18.9 µM (active) | 422 nM (active) and 151 nM (active) and 1.05 µM (active) | 21.3 µM (active) and 19.1 µM (active) and 21.2 µM (active) | 29.8 µM (active) and 23.9 µM (active) and 37.4 µM (active) | – | 298 nM (active) and 67.3 nM (active) and 1.05 µM (active) | 668 nM (active) and 107 nM (active) and 1.05 µM (active) | – | – | – | –
14 | CC12CCC(CC1)C(C)(C)O2 | inactive | inactive | inactive | inactive | – | inactive | inactive | inactive | inactive | inactive | inactive | inactive | inactive | inactive | – | inactive | – | – | – | –
15 | C1CCC(C(CC2CCCCN2)C2CCCCC2)CC1 (stereo not drawn) | inactive | inactive | inactive | inactive | inactive | inactive | inactive | – | – | 21.3 µM (active) | 2.66 µM (active) | 23.9 µM (active) | 18.8 µM (active) | – | – | 5.96 µM (active) | – | – | inactive | 13.3 µM (active)
16 | Cc1cc(C)nc(NS(=O)(=O)c2ccc(N)cc2)n1 | inactive | inactive | inactive | inactive | – | inactive | inactive | inactive | inactive | inactive | inactive | inactive | inactive | inactive | – | inactive | – | – | – | –
17 | CCOC(N)=O | inactive | inactive | inactive | inactive | inactive | inactive | inactive | – | – | inactive | inactive | inactive | inactive | – | – | inactive | – | – | – | –
